# KCNH2 3.1 inh: qHTS for Inhibitors of KCHN2 3.1: Mutant qHTS; Potassium voltage-gated channel subfamily H member 2, brain isoform KCNH2 3.1 (human); 340,000 compounds, 0.95% hits; U2OS KCNH2 3.1, thallium flux FluxOr; stronger effect = lower value; activity change, % (tested at about 1.8 µM);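 active means maximum activity change below -70%; inconclusive means maximum activity change from -70% to -50%; inactive means maximum activity change above -50%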;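 further: thallium influx rate constant from kinetic fluorescence after stimulation buffer; on the % scale 0 is the no-effect control and ±100 the full control effect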
#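 We transduce U2OS cells with the mutant 3.1 virus, culture them overnight, load FluxOr with Red40 quencher for 45 min, then add stimulation buffer and read kinetically for 2 min to derive a normalized rate constant.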
# ClpP mod: qHTS Assay for Activators of ClpP | purified B. subtilis ClpP, FRET peptide cleavage, 20 min | 340,000 compounds, 1.9% hits | ATP-dependent Clp protease proteolytic subunit (Bacillus subtilis (strain 168)), P80244 | Potency, µM (doses to about 57.5 µM), for inactives: at the highest dose activity change, negative = active; active means well fitted falling curve with a large enough effect; inconclusive means small, poorly fitted or top-dose-only effect; inactive means no such curve, though single readings can be large or run the other way; further: potency means the concentration at half of the fitted maximal effect; the source files actives as falling curves though it sought activators and does not explain the sign; nearly all actives have a fitted effect of over 65% in size
# Target sequence (P80244 whole entry, looked up): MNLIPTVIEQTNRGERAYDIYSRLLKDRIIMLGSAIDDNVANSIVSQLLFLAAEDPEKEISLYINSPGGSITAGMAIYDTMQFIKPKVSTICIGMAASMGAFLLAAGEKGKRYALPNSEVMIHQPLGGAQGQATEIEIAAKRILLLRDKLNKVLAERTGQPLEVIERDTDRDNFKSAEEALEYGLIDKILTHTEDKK
#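 Purified B. subtilis ClpP, 10 microg/mL final in Tris/HCl pH8 with KCl, BSA, glycerol and Tween-20, cleaved an Abz/nitrotyrosine-quenched decapeptide. Fluorescence (ex 320, em 430) was read at 0 and 20 min at room temperature. Delta was normalized to 5.8 microM ADEP and DMSO/no-enzyme controls.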
# Chronic BCR inh: qHTS Assay to Find Inhibitors of Chronic Active B-Cell Receptor Signaling; Potency, µM (series often up to 46.1 µM), for the others: at the top dose activity change, negative = inhibition, most hits filed as inhibitors; 340,000 compounds, 0.05% hits; ABC-DLBCL IkBa-CBG/CBR reporter, luminescence ratio, 4 h; AID 493014, 2011; active means well fitted inhibition curve with a large enough effect in the signal ratio, with a control signal flat, not every such curve was filed as active; inconclusive means small, poorly fitted or top-dose-only effect, or effect the other way, or a change in a side signal; the % refers to the signal ratio;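 further: potency means the concentration at half of the fitted maximal effect; plate controls were basal doxycycline-induced cells for no effect and cells given 10 µM MG132 for full effect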
#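 Concentration-response series (up to 46 uM) were applied to TMD8 dual-reporter cells for 4 h at 37C with doxycycline. Green/red ratio, after filter-overlap correction, defined %Activity; red signal alone was normalised to basal cells and zero luminescence.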
# LDHA inh: qHTS assay for inhibitors of human lactate dehydrogenase; L-lactate dehydrogenase A chain (Homo sapiens), P00338; purified LDHA, NADH/diaphorase-resazurin fluorescence; stronger effect = lower value; activity change, % (values are at about 110 or 230 µM); 480,000 compounds, 0.15% hits; in the data active means activity change below about -30%; inconclusive means mostly about -25% to -30%;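 further: plate controls were DMSO wells for no effect and wells without enzyme for full effect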
#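 Enzyme activity of human lactate dehydrogenase 5 (2 nM; 0.06 mM NADH, 0.2 mM pyruvate, 5 min, RT) is measured via a resazurin/diaphorase fluorescence readout of residual NADH.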
# ALOX12 inh: Primary qHTS assay for inhibitors of human arachidonate 12S-lipoxygenase (ALOX12): Round 2; 580,000 compounds, 1.1% hits; AID 1671190, 2021; Potency, µM (top dose mostly 108 µM), without a hit: at the top dose activity change, negative = inhibition, most hits filed as inhibitors; purified 12hLO, xylenol orange hydroperoxide absorbance; active means well fitted inhibition curve with a large enough effect; inconclusive means small, poorly fitted or top-dose-only effect, or another doubt; inactive means no such curve, though single readings can be large or run the other way; further: potency means the concentration at half of the fitted maximal effect; on the % scale 0 is the no-effect control and ±100 the full control effect
#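 Purified human 12hLO (150 nM final) in 25 mM Hepes, 0.01% Triton X-100, pH 7.0 was preincubated 15 min at room temperature with compound. Then 40 uM arachidonic acid was added, 30 min. Hydroperoxide was read by Fe-XO absorbance ratio 573/405 nm.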
# hERG WT inh: qHTS for Inhibitors of KCHN2 3.1: Wildtype qHTS; U2OS, BacMam KCNH2, thallium flux FluxOr; stronger effect = lower value; 340,000 compounds, 0.37% hits; activity change, % at 1.84 µM; Voltage-gated inwardly rectifying potassium channel KCNH2 (Homo sapiens), Q12809;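 active means maximum activity change below -70%; inconclusive means maximum activity change between -70% and -50%; inactive means maximum activity change above -50%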; further: on the % scale 0 is the no-effect control and ±100 the full control effect
#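 U2OS cells transduced with wild-type KCNH2 virus are loaded with FluxOr dye for 45 min, and thallium flux is measured in kinetic reads before and after stimulation buffer. Rate constants are normalized to DMSO controls.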
# Active calls of the source: *; ? = inconclusive; nt = no result shown. In the library only some 3% were active in any assay of this set; here they are far more common.
SMILES,KCNH2 3.1 inh,ClpP mod,Chronic BCR inh,LDHA inh,ALOX12 inh,hERG WT inh
CC(C)=C(/C(=C/CS(=O)(=O)c1ccccc1)S(=O)(=O)c1ccccc1)S(=O)(=O)c1ccccc1,nt,nt,nt,-0.6,?,nt
CCOC1OC(=O)C(Cl)=C1Nc1ccc(C)c(C)c1 (centres undefined),nt,nt,nt,7.5,-7.7%,nt
CCCCCNC(=O)c1ccc(Nc2ccc(-c3cccc(C)c3)nn2)cc1,nt,nt,nt,-4.0,1.3%,nt
Cc1cc(O)c(N)c(C)c1Cl,-12.2,nt,?,18.8,15.8µM*,-0.3
N#Cc1nc(-c2ccc(OCc3ccccc3)cc2)oc1N1CCOCC1,-0.7,28.2µM*,?,-3.4,11.5%,7.0
O=c1oc2ccccc2c(N2CCCC2)c1NS(=O)(=O)c1ccc(Br)s1,nt,nt,nt,-13.7,?,nt
CN(CC(=O)NCc1nc(-c2ccccc2)no1)S(=O)(=O)c1ccc2ccccc2c1,nt,nt,nt,7.4,16.0%,nt
CN(C)CCNC(=O)c1cccc2nc3c(ccc4ccccc43)nc12,-3.8,-26.3%,nt,-0.6,-12.6%,-1.7
Cn1c(=S)c2[nH]c(SCc3cccnc3)nc2n(C)c1=O,-11.0,-1.7%,nt,-6.9,3.16µM*,6.7
CCOc1ccc(NS(=O)(=O)c2ccc3c(c2)N(CC(=O)OC)C(=O)CS3)cc1,nt,nt,nt,-4.5,9.2%,nt
O=C(NC1CCCCC1)O[C@@H]1CO[C@H]2[C@@H]1OC[C@@H]2n1nnnc1SCc1ccco1,nt,nt,nt,nt,3.55µM*,nt
COc1cccc(-c2cc(C(F)(F)F)nc(N3CCC(C)CC3)n2)c1,8.0,25.1µM*,0.7%,0.8,-14.3%,6.1
COc1cc(OC)c(-c2oc3ccccc3c(=O)c2O)c(OC)c1,-9.1,28.2µM*,nt,0.8,-16.1%,-9.7
Cc1ccc(-n2[nH]c(CSc3nnnn3-c3ccccc3)cc2=O)cc1,nt,nt,nt,-0.6,50.1µM*,nt
O=c1cc(N2CCCN(c3ccc(C(F)(F)F)cn3)CC2)nc2ccccn12,nt,nt,nt,-0.2,?,nt
COc1cc(/C=C2\C(=N)N3N=C(S(C)(=O)=O)SC3=NC2=O)ccc1OS(=O)(=O)c1ccc(C)cc1,-8.9,-24.9%,?,-4.6,44.7µM*,0.8
CC1=CC(C)(C)N(C(=O)CSc2ncn[nH]2)c2ccccc21,-78.3*,-2.4%,-21.6%,-10.6,16.9%,-9.2
O=C(NC1CCCc2c1[nH]c1ccccc21)c1ccncc1 (centres undefined),nt,nt,nt,nt,-4.1%,nt
CN1CC=C2C(C#N)=C(N)C(C#N)(C#N)[C@H](c3ccoc3)[C@H]2C1,-1.8,31.6µM*,9.2%,17.6,nt,11.1
Cc1cc(-c2ccccc2)n(-c2cc(N/N=C/c3ccccc3O)ncn2)n1,-7.4,-14.8%,14.6µM*,-11.2,-5.7%,-3.2
CCOC(=O)C1=C(C)N=C2SC=C(CC(=O)N3CCCCC3)N2C1c1cccc(OC)c1 (centres undefined),nt,nt,nt,nt,48.3%,nt
C=CCNc1ncnc2ccccc12,3.8,-5.0%,-4.5%,-9.2,-30.0%,-10.8
CC1CC(C)CN(Cc2nc(N)nc(Nc3ccc4ccccc4c3)n2)C1 (centres undefined),-112.6*,-1.8%,?,17.3,23.2%,-5.5
CC(C)(C)c1ccc(C(=O)NCCCN2CCN(CCCNC(=O)c3ccc(C(C)(C)C)cc3)CC2)cc1,-113.6*,-10.6%,3.0%,0.3,?,-5.7
CCOC(=O)c1cc(-c2ccc(OC(F)F)cc2)nc2c1c(=O)[nH]c(=O)n2C,3.9,3.55µM*,?,-6.5,2.9%,2.9
COc1ccc(CC2(CO)CCN(Cc3cnn(-c4ccc(F)cc4)c3)CC2)cc1,11.0,-0.4%,15.8%,-5.9,13.4%,13.1
C=CCNC(=O)c1ccc(CN(c2ccc(OCC)cc2)S(=O)(=O)c2ccc(C)cc2)cc1,-88.0*,1.9%,-5.3%,-1.1,0.0%,?
O=C(NC1CCCC1)N[C@@H]1C[C@H](Cn2cc(C3CC3)nn2)[C@@H](O)[C@H]1O,nt,nt,nt,nt,22.4µM*,nt
CC(=O)c1c(O)c(C)c(O)c2c1OC1=CC(=O)/C(=C(/C)N)C(=O)C12C (centres undefined),-14.0,-3.7%,nt,-6.1,?,-1.0

# Assay outcomes: PubChem, National Center for Advancing Translational Sciences (NCATS)
